This is a sample that favours compounds with a hit; in the whole collection about 1.2% have one here.
Phagocyt inh: inhibitors of macrophage phagocytosis; inhibition, % at 5 µM; AID 1029; 110,000 compounds, 0.07% hits; J774A.1 macrophage IgG-bead phagocytosis, imaging;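 active means inhibition above the mean of the plate negative controls plus 5 SD, cut at about 13% in these data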;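 further: phagocytic index as fraction of beads internalized from green versus red external bead signal; plate controls were DMSO negative control for no effect and cytochalasin-D positive control for full effect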
F-actin modifier: modifiers of cytoskeleton assembly | inhibition, % at 2 µM | AID 836 | HUVEC TNFa F-actin phalloidin imaging, high content | 91,000 compounds, 0.18% hits;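 active means inhibition above the batch mean plus 3 SD and confirmed as a hit by visual image inspection, cut at about 30% in these data, passing the limit was not always enough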
E-sel TNF inh: TNF alpha driven E-selectin expression inhibition; HUVEC TNFa-induced E-selectin immunofluorescence, high content; inhibition, % at 2 µM; 120,000 compounds, 0.71% hits; AID 1246;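 active means inhibition above the batch mean plus 3 SD, and confirmed as a hit on visual image review, cut at about 43% in these data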;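 further: 0% = TNF-stimulated DMSO wells and 100% = unstimulated control wells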
HUVEC tox TNFa: HUVEC cytotoxicity counter-screen, TNF alpha stimulated; HUVEC TNFalpha-stimulated, Hoechst cell count, imaging; AID 848; 93,000 compounds, 0.17% hits; cell count reduction, % at 2 µM;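 active means cell count reduction exceeding the screen mean by over 5 SD, scaled to untreated wells per plate, cut at about 78% in these data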;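 further: cells counted after 24 h of TNF alpha exposure following the 1 h pretreatment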
sdo1 growth: restores growth of sdo1-depleted yeast; S. cerevisiae sdo1-depleted JHY4D growth rescue, OD600 30 h; stronger effect = higher value; pdr5 snq2 efflux-pump mutant strain; z-score at 10 µM; 140,000 compounds, 0.21% hits; AID 817;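 active means z-score above 3 at both the 24 hr and the 30 hr optical density reads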;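 further: z-score against mean and SD of all compound wells on the same plate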
VCAM1 TNFa inh: reduces TNF alpha induced VCAM1 expression in HUVEC | HUVEC TNFa-induced VCAM-1 immunofluorescence, high-content imaging | inhibition, % at 2 µM | 95,000 compounds, 0.48% hits | AID 802;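 active means inhibition above the batch mean plus 3 SD, with images confirmed as a hit by eye, cut at about 37% in these data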;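 further: 0% = TNF-stimulated DMSO wells and 100% = unstimulated control wells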
* marks the source's active call; other numbers are inactive results; / = no result shown; [ ] = remark or other dose.

SMILES	Phagocyt inh	F-actin modifier	E-sel TNF inh	HUVEC tox TNFa	sdo1 growth	VCAM1 TNFa inh
Cc1ccc(N)cc1S(=O)(=O)N(C)C	/	/	54.9*	/	/	/
COC(=O)c1c(NC(=O)CC2SC(N)=NC2=O)sc(C)c1C (centres undefined)	/	/	14.4	/	/	/
O=C(CCS(=O)(=O)c1ccccc1)Nc1nc2c(s1)COc1ccccc1-2	0.1	46.4*	/	-65.3	-0.67	24.6
CCS(=O)(=O)Nc1ccc(-c2cc(-c3ccccc3)c3cc(C)ccc3n2)cc1	-9.4	/	78.8*	/	0.06	/
COc1cc(-c2nnc(COc3ccc4ccccc4c3)o2)cc(OC)c1OC	/	5.1	100.0*	-24.4	-0.58	-1.1
Cc1ccc(NC(=O)COC(=O)c2cc(Cl)ccc2[N+](=O)[O-])cc1	24.2*[artifact]	/	6.9	/	-0.52	/
CC[n+]1ccc2cc(OC)c(OC)cc2c1Cc1ccc(OC)c(OC)c1	/	/	-1.8	/	/	/
COc1ccc(N2CC(C(=O)Nc3ccc(S(=O)(=O)N4CCOCC4)cc3)CC2=O)cc1 (centres undefined)	/	/	32.0	/	/	/
COc1ccc(-c2nnc(SCC(=O)N3CCCc4ccccc43)o2)cc1OC	/	33.9*	-14.5	7.3	-0.59	-5.0
O=C(NCCC1=CCCCC1)c1coc(=O)c(Br)c1	-1.6	-10.2	85.7*	-11.3	-1.64	13.2
CN(C)S(=O)(=O)c1cc(NC(=O)CSc2nn(-c3ccc(Cl)cc3)c(=S)s2)ccc1Cl	-3.9	/	71.7*	/	0.33	/
COc1ccc(Nc2cc(C(=O)NCCCN3CCOCC3)c3ccccc3n2)cc1OC	-1.9	34.7*	13.6	-23.5	1.42	16.6
CCC(=O)Nc1nc(-c2ccccc2)ns1	/	-10.4	11.5	/	0.58	58.3*
CC(C(=O)Nc1cccnc1)N1C(=O)C2C3C=CC(C3)C2C1=O (centres undefined)	/	/	/	11.0	1.75	13.5
Nc1ccc(S(=O)C(F)(F)F)cc1 (centres undefined)	/	/	-19.5	/	/	/
CCN1CCCC1CNC1=NCCCCC1 (centres undefined)	0.2	13.8	71.0*	-8.4	-0.09	4.2
COCCNC(=O)CSc1nnc(-c2ccccc2F)n1Cc1ccccc1	/	/	6.7	/	/	/
COCCn1c(SCC(=O)N2CCCCC2)nc2ccccc2c1=O	/	-11.1	95.7*	-4.8	0.14	-16.2
COc1cccc(C(=O)COc2cccc(NC(=O)c3cccc([N+](=O)[O-])c3)c2)c1	-5.9	3.5	19.4	66.1	-0.94	48.6*
O=C(N/N=C/c1ccc(O)cc1)c1ccc(COc2cc(Cl)ccc2Cl)o1	/	-40.0	96.0*	-5.7	1.44	22.9
CC(C)(C)NC(=O)NC12CC3CC(CC(C3)C1)C2	/	/	-30.8	/	/	/
C#CC(=O)N(c1ccc(OC)cc1OC)C(C(=O)NC1CCCC1)c1cccs1 (centres undefined)	/	/	30.7	/	/	/
N=c1nc(N)nc2n1NC(c1ccc(F)cc1)=CS2	2.1	-16.1	15.4	-1.9	-1.88	55.1*
Cc1cc(C)c(C)c(OC(=O)c2sc(Cl)nc2C)c1	0.1	/	/	/	-0.79	/
CCc1nnc(NC(=O)C2c3ccccc3Oc3ccccc32)s1	/	46.4*	-18.3	-16.3	-0.9	-23.2
SMILES	Phagocyt inh	F-actin modifier	E-sel TNF inh	HUVEC tox TNFa	sdo1 growth	VCAM1 TNFa inh
O=C(CSc1nc(Nc2ccccc2)nc(N2CCOCC2)n1)N1CCc2ccccc21	-0.3	5.0	-9.8	-20.0	-1.65	3.4
N#C/C(=C\c1cn(CCOc2ccccc2)c2ccccc12)C(=O)NCc1cccs1	0.7	/	-15.4	/	-1.45	/
Cc1cc(=O)oc2cc(OCC(=O)OCC(=O)NCc3ccc4c(c3)OCO4)ccc12	-0.5	8.4	70.8*	-7.2	0.45	-8.7
CC(CCc1ccccc1)NC(=O)CSc1nnnn1C (centres undefined)	/	/	-32.0	-26.8	-0.77	-11.9
CN(Cc1ccccc1)C(=O)COC(=O)C1CCN(S(=O)(=O)c2cccs2)CC1	/	/	-9.5	/	/	/
Cn1c(=O)n(Cc2ccccc2F)c2ccccc21	-1.1	2.7	-28.3	-29.5	-1.09	-6.3
Cc1onc(C(=O)NCc2ccccn2)c1[N+](=O)[O-]	/	/	7.8	/	/	/
CCC1=NC(c2ccccc2Cl)N(O)C1(C)C (centres undefined)	0.1	-9.0	9.8	70.5	-0.57	58.7*
O=[N+]([O-])c1ccc(-n2nncc2-c2ccc(Cl)cc2)cc1	-2.0	-6.3	1.4	-16.7	-0.04	14.9
COc1cccc(C2=NOC(C(=O)Nc3cccnc3)C2)c1 (centres undefined)	-2.5	-2.9	/	-15.2	-0.11	-0.4
O=C(Nc1nc2c(s1)COc1ccccc1-2)c1cccs1	-1.3	-2.0	9.1	-27.0	-1.81	12.2

From PubChem
